esBAF inh – inhibitors of esBAF chromatin remodeling in mouse ES cells | AID 602393 | reporter increase, % at 12.5 µM | 350,000 tested, 2% active | Bmi1-luciferase knock-in reporter, 24 h; 100% = twice the neutral-well signal; in the data active means activation above about 40%;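 further: a rise in the Bmi1 reporter signal indicates esBAF inhibition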
Gli-Sufu antag – Gli-Sufu pathway antagonism; AID 588413; Sufu-KO-LIGHT fibroblasts, Gli luciferase reporter luminescence; inhibition, % at 5 µM; 340,000 tested, 0.74% active;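 active means inhibition above about 55%, limit read from the data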
697 NFkB inh – lowers PMA/ionomycin-induced NF-kB signal in 697 B cells; inhibition, % at 4 µM; 330,000 tested, 0.33% active; 697 B-cell NF-kB luciferase reporter, 16 h; in the data active means inhibition above about 35%
SMARCA2 activ – increases SMARCA2 function in MMTV reporter cells; MG213 cells, MMTV-luciferase reporter, dexamethasone, overnight; activation, % at 9.1 µM; 370,000 tested, 1% active; in the data active means activation above about 7.8%
Jurkat NFkB inh – lowers PMA/ionomycin-induced NF-kB signal in Jurkat cells; PMA/ionomycin-induced NF-kB luciferase reporter, luminescence; inhibition, % at 4 µM; 330,000 tested, 0.53% active; AID 435003; in the data active means inhibition above about 50%
Numbers stand for hits; 0 = inactive; - = no result given. Rows were chosen to be rich in hits. Some 3.3% of all compounds tested hit in one or more screens of this group.

SMILES | esBAF inh | Gli-Sufu antag | 697 NFkB inh | SMARCA2 activ | Jurkat NFkB inh
Cc1ccsc1/C=N/Nc1ccc(C(=O)O)cc1 | 0 | 0 | 0 | 0 | 0
Clc1ccc(C#Cc2cccnc2)cc1 | 66.8 | 0 | 0 | 0 | 0
COc1ccc(NC(=O)c2cccc3c(-c4cccnc4)coc23)cc1 | 0 | - | - | 0 | -
O=C(Nc1ccccc1F)N1C[C@H]2[C@@H](c3ccccc31)[C@H](CO)N2C(=O)C1CCCC1 | 0 | - | - | - | -
C[C@@H]1CN([C@@H](C)CO)C(=O)c2cc(NC(=O)Cc3ccccc3)ccc2O[C@@H](C)CCCCO[C@@H]1CN(C)Cc1ccccc1 | 0 | - | - | - | -
COc1ccc(-n2nc(C(=O)NCC(=O)N3CCN(c4ccccc4OC)CC3)c3ccccc3c2=O)cc1OC | 0 | 0 | 0 | 0 | 0
C[C@H](CO)N1C[C@H](C)[C@H](CN(C)S(=O)(=O)c2ccccc2)OCCCC[C@H](C)Oc2ccc(NC(=O)CCCN(C)C)cc2C1=O | 0 | - | - | - | -
COc1ccccc1CCCNC(=O)C1CCC(=O)N(Cc2ccccc2F)C1 (stereo not given) | 46 | 0 | 0 | 0 | 0
O=C(C[C@@H]1CC[C@H]2[C@@H](COC[C@H](O)CN2C(=O)c2ccc(F)cc2)O1)Nc1ccc(-c2ccccc2)cc1 | 0 | - | - | - | -
CC(=O)N(C)c1ccc(NCc2cc(=O)oc3cc(C)c(O)cc23)cc1 | 80 | 0 | 0 | 0 | 0
Cc1ccc(S(=O)(=O)Nc2ccc3c(c2)CC(=O)N([C@H](C)CO)C[C@H](C)[C@@H](CN(C)C(=O)Nc2ccc4c(c2)OCO4)O3)cc1 | 0 | - | - | - | -
COc1cccc(C(=O)Nc2ccc(C(=O)c3ccccc3)cc2)c1 | 42 | 0 | 0 | 0 | 0
O=C(O)C[C@H]1C[C@H]2c3cc(NC(=O)C4CCC4)ccc3O[C@H]2[C@H](CO)O1 | 0 | - | - | - | -
COCc1cc(C)c2c(N)c(C#N)sc2n1 | 0 | 0 | 0 | 7.9 | 0
O=C(c1cc(-c2ccc(Cl)c(Cl)c2)on1)N1CCOCC1 | 42 | 0 | 0 | 0 | 0
CC1(C)NC(=O)N(CCOCCSc2ccccc2)C1=O | 61 | 0 | 0 | 0 | 0
CCCCCc1ccc(OCCCC[n+]2ccccc2)c(CCCCC)c1 | - | 83 | 0 | - | 0
O=C(CCS(=O)(=O)c1ccccc1)NC1CCCCC1 | - | 0 | 0 | 0 | 0
CCOC(=O)c1sc(NC(=O)Nc2ccc(Cl)cc2)cc1C | - | 0 | 0 | 0 | 0
Cc1ccc(C)c(CN2C(=O)COc3ccccc32)c1 | 0 | 0 | 0 | 0 | 0
CC(=O)N1N=C(c2ccc(Br)cc2)CC1c1ccc(Br)cc1 (stereo not given) | 61.5 | - | - | 0 | -
CCOc1ccc(C(=O)c2cccs2)cc1 | 48 | 0 | 0 | 0 | 0
COc1ccccc1C(=O)C1CCCN(C(=O)c2ccccc2C(C)=O)C1 (stereo not given) | 50 | 0 | 0 | 0 | 0
COc1ccc(NC(=O)c2ccc3[nH]c(=O)c(=O)[nH]c3c2)c(OC)c1 | 0 | 0 | 0 | 0 | 0
COC(=O)c1ccc(NC(=O)Cn2nnc3ccccc32)cc1 | 71.1 | 0 | 0 | 0 | 0
SMILES | esBAF inh | Gli-Sufu antag | 697 NFkB inh | SMARCA2 activ | Jurkat NFkB inh
O=C(/C=C/c1ccc(O)cc1)c1ccccc1 | 59 | 0 | 0 | 0 | 0
CCCCn1cnc2c(SCc3ccccc3F)nc(N)nc21 | 50 | 0 | - | 0 | -
C[C@H]1CCCCO[C@H](CN(C)C(=O)Cc2ccccc2)[C@@H](C)CN([C@@H](C)CO)C(=O)c2cc(NC(=O)CCCN(C)C)ccc2O1 | 0 | - | - | - | -
COc1ccc(CCOC(=O)c2ccc(NC(=O)CC#N)cc2)cc1 | 0 | 0 | 0 | 0 | 0
Cc1c(C(=O)N2c3ccccc3CC2C)oc2ccccc12 (stereo not given) | 85 | 0 | 0 | 0 | 0
Nc1ccc2nc(NC(=O)C3CCCCC3)sc2c1 | 52 | 0 | 0 | 0 | 0
Cc1nccc2oc(=O)c(NC(=O)c3ccc(Cl)cc3)cc12 | 0 | 0 | 0 | 0 | 0
CN(C)CCCNC(=O)C[C@H]1CC[C@H]2[C@@H](COc3ccc(NC(=O)NC4CCCC4)cc3C(=O)N2C)O1 | 0 | - | - | - | -
Cc1ccc(NC(=O)c2ccc(F)cc2)cc1S(=O)(=O)N1CCCCCC1 | 0 | 0 | 0 | 0 | 0
COc1ccc(N2C(=O)c3cccc4c(N(C)CCO)ccc(c34)C2=O)cc1 | 42.8 | 0 | 0 | 0 | 0

Screening results as filed in PubChem BioAssay.
